Experimental data: PubChem BioAssay (NCI)
The panel holds about 83,000 compounds, 20% with a hit somewhere; the sample as a whole holds those more often.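 Step 1: grow cells in 96-well plates. Step 2: add test compound at a single concentration. Step 3: incubate 48 h. Step 4: record percent growth.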 Values without a mark were called inactive. Active and inactive are the calls of the source. The calls were made as follows: active = growth percent below 10; inactive = the rest.

Columns and labels:
Experiment in all cases: NCI-60 one-dose screen, 48 h (100 = growth as untreated, 0 = no growth, -100 = all killed)
Details in all cases: 10 µM unless noted
DU-145 prostate = system: DU-145 prostate
K-562 leukemia = system: K-562 leukemia
MALME-3M melanoma = system: MALME-3M melanoma
MDA-MB-231 breast = system: MDA-MB-231 breast
RXF 393 renal = system: RXF 393 renal
SF-268 CNS = system: SF-268 CNS
SF-295 CNS = system: SF-295 CNS
SF-539 CNS = system: SF-539 CNS
UACC-257 melanoma = system: UACC-257 melanoma
M14 melanoma = system: M14 melanoma
HCT-15 colon = system: HCT-15 colon
HT29 colon = system: HT29 colon
SNB-75 CNS = system: SNB-75 CNS
SNB-19 CNS = system: SNB-19 CNS
U251 CNS = system: U251 CNS
PC-3 prostate = system: PC-3 prostate
SK-MEL-5 melanoma = system: SK-MEL-5 melanoma
UACC-62 melanoma = system: UACC-62 melanoma
LOX IMVI melanoma = system: LOX IMVI melanoma
SK-MEL-28 melanoma = system: SK-MEL-28 melanoma

Compound | growth (DU-145 prostate) | growth (K-562 leukemia) | growth (MALME-3M melanoma) | growth (MDA-MB-231 breast) | growth (RXF 393 renal) | growth (SF-268 CNS) [%] | growth (SF-295 CNS) | growth (SF-539 CNS) | growth (UACC-257 melanoma) | growth (M14 melanoma) | growth (HCT-15 colon) | growth (HT29 colon) | growth (SNB-75 CNS) | growth (SNB-19 CNS) | growth (U251 CNS) | growth (PC-3 prostate) | growth (SK-MEL-5 melanoma) | growth (UACC-62 melanoma) | growth (LOX IMVI melanoma) | growth (SK-MEL-28 melanoma)
CS(=O)(=O)c1ccc(N/N=C/c2c(-c3ccc(S(C)(=O)=O)cc3)[nH]c3ccc(F)cc23)cc1 | 39.9% | 10.5% | 10.7% | 29.6% | -10.9% (active) | 39.3 | -52.8% (active) | -19.8% (active) | 14.1% | 32.9% | 62.7% | 21.8% | 38.8% | 26.1% | 11.2% | 33.9% | -35.4% (active) | 25.7% | 3.68% (active) | 14.7%
N#C/C=C(\c1ccc([N+](=O)[O-])cc1)n1nnc2cc(Cl)c(Cl)cc21 | -21.2% (active) | 13.9% | 40.7% | 2.77% (active) | 0.579% (active) | 20.3 | 14.1% | -9.65% (active) | 45.6% | 21.1% | -39.1% (active) | 3.93% (active) | 18.1% | 41.5% | 11.8% | -12.5% (active) | 38.5% | 3.91% (active) | -79.9% (active) | 43.2%
N#C/C(=C\c1ccc(Br)cc1)n1nnc2ccccc21 | 14.5% | 14.5% | 24.1% | 0.304% (active) | -15.4% (active) | 23.9 | 16.1% | -3.55% (active) | 13.4% | 10.7% | 2.5% (active) | 3.79% (active) | 24.8% | 29% | -35.7% (active) | 12.7% | 6.25% (active) | 14% | -75% (active) | 6.49% (active)
CS(=O)(=O)c1ccc(-c2[nH]c3ccc(F)cc3c2/C=N/NC(N)=S)cc1 | 22.1% | 6.76% (active) | 55.9% | 13.7% | 1.16% (active) | 39.8 | 13.9% | -21.2% (active) | 63.3% | 11.6% | 20.4% | 3.14% (active) | 22.4% | 15.6% | 15.5% | 19.1% | 17.3% | 14.7% | 30.1% | 39.5%
O=C(CCl)N1c2cccc3cccc(c23)N(C(=O)CCl)C1c1cn(-c2ccccc2)nc1-c1cccc([N+](=O)[O-])c1 | 98% | 33.3% | 108% | 85.7% | 99.9% | 99.4 | 103% | 96.5% | 103% | 84.8% | 85.6% | 44.9% | 85.1% | 97.3% | 85% | 97.1% | 98.9% | 86.8% | 26.6% | 106%
N=C(N)c1ccc(-c2ccc(/C=C/c3ccccc3)s2)cc1 | 1.59% (active) | -27.7% (active) | 61.2% | -51.5% (active) | 39.2% | 60.7 | -61.7% (active) | 17.2% | 105% | 31.8% | -54% (active) | -2.42% (active) | 24.3% | 24.3% | -46.6% (active) | 52.7% | 81.3% | 86.2% | -82.1% (active) | 80.8%
CCNCCNc1cc(C2CCCC2)c(C#N)c2nc3ccccc3n12 | 28% | -28.3% (active) | -46.6% (active) | -45% (active) | -32.4% (active) | 22.1 | -61.7% (active) | -82.4% (active) | -27.3% (active) | -25.7% (active) | 26.8% | -9.9% (active) | -33.3% (active) | 36.8% | -19.1% (active) | 39.6% | -56.7% (active) | -81.4% (active) | -79% (active) | -63.8% (active)
N#Cc1c(NC(=O)c2ccccc2I)sc2c1CCCC2 | 62.9% | 14.8% | 60.9% | 54.7% | -10.4% (active) | 58.1 | 21.1% | 22.9% | 60.7% | 16.3% | 21.5% | 17.4% | 16.7% | 39.2% | 29.7% | 47.1% | 19.2% | 38% | 36.8% | 64.1%
CCN(CC)CCOC(=O)Nc1ccccc1Cl | 107% | 94.8% | 95.7% | 115% | 117% | 102 | 104% | 102% | 105% | 86.1% | 102% | 80.4% | 108% | 99.4% | 99.3% | 71.7% | 105% | 99.2% | 101% | 108%
COc1cc(-c2cccc([N+](=O)[O-])c2)c(-c2nc(-c3ccccc3)c(-c3ccccc3)n2C2CC2)cc1OC | 87.1% | 32.6% | 74.2% | 72.4% | 69.1% | 77 | 42.7% | 88.5% | 56.8% | 40% | 56% | 44.5% | 67.7% | 80.4% | 67.3% | 24% | 52.5% | 53.5% | 60.1% | 87.2%
CC(c1ccc(-n2cccn2)cc1)c1cnc(N2CCc3ccc(C(N)=O)cc3C2)s1 (stereo not given) | 88.2% | 30.4% | 72.4% | 72.5% | 82.2% | 86 | 52.3% | 70.7% | 48.7% | 45.6% | 69.3% | 81.3% | 76.1% | 85.4% | 78.3% | 59.1% | 18.8% | 57.3% | 66.4% | 81.8%
CCCN1CCN(c2ccc3nc(-c4ccc5nc(-c6ccc(OCC)c(OCC)c6)[nH]c5c4)[nH]c3c2)CC1 | -64.1% (active) | -5.53% (active) | -82.4% (active) | -80.2% (active) | -92.3% (active) | 15.8 | -63.2% (active) | -87.9% (active) | -29.7% (active) | -65.7% (active) | 5.97% (active) | -31.3% (active) | -77.9% (active) | -39.7% (active) | -71.9% (active) | -40.6% (active) | -93.9% (active) | -85% (active) | -84.3% (active) | -86.6% (active)
CCOc1ccc(-c2nc3ccc(-c4nc5ccc(N6CCN(C)CC6)cc5[nH]4)cc3[nH]2)cc1OCC | 11.1% | 12.8% | -34.7% (active) | 19.4% | -37.8% (active) | 19.3 | 27.2% | -42.7% (active) | 6.87% (active) | 10% | 63.7% | 19.4% | 6.64% (active) | 8.93% (active) | 4.64% (active) | 17.2% | 8.43% (active) | -14.3% (active) | -74.5% (active) | -27.2% (active)
N#Cc1c(NC(=O)c2ccc(Br)cc2)sc2c1CCCC2 | 33.3% | 15.9% | 49.2% | 44.9% | 13.7% | 61.7 | 21.7% | 10.5% | 66.1% | 17.3% | 22.2% | 15.8% | 13.6% | 38.5% | 31.2% | 28.9% | 9.6% (active) | 29.1% | 38.7% | 59%
